High-throughput results: PubChem, Johns Hopkins Ion Channel Center
The list is not random: actives were taken first. Their share in the collection is about 3.5%.
TMEM16A inh: mouse TMEM16A channel inhibition, primary screen | 1.2% of 310,000 active | HEK293 TMEM16A/YFP iodide influx fluorescence, ionomycin | normalized B-score (activity score, 25-100; higher = stronger inhibition) at 10 µM | Q8BHY3;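 active = ratio plate-corrected score three or more library SD toward inhibition, starting fluorescence score within five deviations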;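 also: score derived from kinetic fluorescence span divided by baseline fluorescence per well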
Target sequence (Q8BHY3 whole entry, looked up): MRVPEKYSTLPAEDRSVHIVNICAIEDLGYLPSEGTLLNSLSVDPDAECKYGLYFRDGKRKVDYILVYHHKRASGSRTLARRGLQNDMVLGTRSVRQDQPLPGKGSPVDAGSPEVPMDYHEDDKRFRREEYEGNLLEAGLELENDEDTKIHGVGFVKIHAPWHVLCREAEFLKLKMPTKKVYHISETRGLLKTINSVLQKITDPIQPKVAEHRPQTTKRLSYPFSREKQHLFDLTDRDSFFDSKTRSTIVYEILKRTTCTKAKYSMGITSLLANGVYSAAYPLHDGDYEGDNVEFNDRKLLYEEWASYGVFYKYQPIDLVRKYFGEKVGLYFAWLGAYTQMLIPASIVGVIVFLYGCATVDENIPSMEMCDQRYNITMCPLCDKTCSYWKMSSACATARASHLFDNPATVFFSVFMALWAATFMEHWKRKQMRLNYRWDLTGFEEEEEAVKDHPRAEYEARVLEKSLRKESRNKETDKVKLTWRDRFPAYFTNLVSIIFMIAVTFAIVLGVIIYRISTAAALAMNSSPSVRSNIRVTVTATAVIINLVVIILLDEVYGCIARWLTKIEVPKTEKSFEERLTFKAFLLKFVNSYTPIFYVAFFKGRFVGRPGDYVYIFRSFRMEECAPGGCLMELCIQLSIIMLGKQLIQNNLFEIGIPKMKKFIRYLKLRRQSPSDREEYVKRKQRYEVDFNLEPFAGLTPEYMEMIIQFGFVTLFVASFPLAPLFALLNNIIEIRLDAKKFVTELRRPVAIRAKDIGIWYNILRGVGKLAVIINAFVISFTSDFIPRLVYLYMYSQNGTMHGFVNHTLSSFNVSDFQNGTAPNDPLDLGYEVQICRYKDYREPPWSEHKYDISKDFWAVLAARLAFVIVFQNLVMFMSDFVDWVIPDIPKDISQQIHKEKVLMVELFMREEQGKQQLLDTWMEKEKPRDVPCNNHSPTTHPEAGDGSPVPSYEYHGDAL
KCNK3 inh: human KCNK3 channel inhibition, primary screen; CHO-KCNK3 thallium flux, FluxOR fluorescence; active compounds read low; 0.84% of 340,000 active; O14649; B-score at 10 µM; AID 602410;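 active = B-score under library mean minus 4 SD, starting fluorescence ratio at most library mean plus 5 SD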;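 also: more negative B-score means stronger inhibition of thallium flux through KCNK3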
Kir21 block: inhibitors of mouse Kir2.1 inward-rectifier potassium channel | B-score at 10 µM | P35561 | 0.85% of 310,000 active | HEK293-Kir2.1, FluxOR thallium flux fluorescence; active compounds read low;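 active = fluorescence ratio B-score at or below minus 3 SD of library scores, with starting-brightness B-score within 2 SD, cut at about -4.2 in these data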;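 also: channel flux triggered by added potassium and thallium sulfate stimulus; B-score of peak minus minimum fluorescence over baseline after thallium stimulus; more negative B-score means stronger Kir2.1 block with less thallium influx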
KCNK9 inh: inhibitors of human KCNK9 two-pore domain potassium channel. Q9NPC2. HEK293 KCNK9, FluxOR thallium flux fluorescence; active compounds read low. B-score at 10 µM. 1.2% of 310,000 active;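 active = ratio B-score over 3 SD below the library mean, with starting fluorescence within 5 SD of its mean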;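 also: negative B-score means less thallium flux so channel inhibition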
ANO1 activ: activates or potentiates the mouse TMEM16A chloride channel | Q8BHY3 | HEK293 TMEM16A/YFP-H148Q/I152L, iodide quench fluorescence; active compounds read low | B-score at 10 µM | 0.3% of 340,000 active;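 active = fluorescence-ratio B-score plate-corrected deviation score at least 3 library SD below zero, with starting fluorescence score within 5 deviations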;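 also: channel opened by trigger with iodide after compound preincubation; score built on the fluorescence ratio of max minus min over baseline; more negative score means more quench and so TMEM16A activation or potentiation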
Starred values were filed as active, the others as inactive; i = inactive; . = no result given.

SMILES	TMEM16A inh	KCNK3 inh	Kir21 block	KCNK9 inh	ANO1 activ
CCOC(=O)C1CCN(C(=O)COC(=O)CNC(=O)c2ccc(OC)cc2)CC1	i	i	0.04	i	i
CCn1c(SCC(=O)N/N=C/c2c[nH]c3ccccc23)nnc1-c1ccc(C(C)(C)C)cc1	25*	i	-2.4	i	i
Cc1ccc(CNCC(O)(c2ccccc2)c2ccc(F)cc2)cc1 (configuration not stated)	i	i	-8.9*	i	i
CCOC(=O)c1c(-c2ccccc2)oc2ccc(O)c(CN(C)C)c12	i	i	-6.4*	i	i
O=c1c2cc3c(=O)n(-c4ccccc4O)c(=O)c3cc2c(=O)n1-c1ccccc1O	i	i	0.3	i	i
O=C1CSC(c2ccccc2)N1CCc1ccccc1 (configuration not stated)	i	i	-4.2*	i	i
Nc1ncc(Br)cc1S(=O)(=O)Nc1cc(C(F)(F)F)cc(C(F)(F)F)c1	100*	i	-2.9	i	-5*
CCCOc1ccc(/C(O)=C2/C(=O)C(=O)N(CCCn3ccnc3)C2c2ccc(C)o2)cc1 (configuration not stated)	i	i	-0.91	i	i
NC(=O)C1CCN(C(=O)Nc2csc3ccccc23)CC1	i	i	1.6	i	i
O=C(CN(c1ccccc1F)S(=O)(=O)c1ccccc1)NC1CCCCCC1	i	i	-0.65	i	i
CC1=CC(=O)C(C(C)C)=C/C1=N/OS(=O)(=O)c1ccccc1	100*	i	-2.9	i	-6.5*
CCOCCCN(C(=O)c1ccco1)C(C(=O)NC1CCCC1)c1ccc(OC)cc1 (configuration not stated)	.	i	-1.6	i	i
CS(=O)(=O)c1ncc(Cl)c(C(=O)Nc2ccc(N3CCOCC3)cc2)n1	i	i	-3.9	i	i
COc1ccc(-c2csc3ncnc(N4CCN(c5cccc(OC)c5)CC4)c23)cc1	i	i	0.21	i	i
O=C1/C(=C/Nc2ccc3c(c2)OCO3)CCc2ccccc21	i	i	0.12	i	i
Cc1cc(O)c(C(C[N+](=O)[O-])c2ccc(Cl)cc2)c(=O)o1 (configuration not stated)	i	i	0.14	i	i
CCCCNC(=O)CN1C(=O)NC2(CCCc3ccccc32)C1=O (configuration not stated)	i	i	0.37	i	i
CS(=O)(=O)c1ncc(Cl)c(C(=O)Nc2ccc(OC(F)F)cc2)n1	i	i	-5.3*	i	i
Cc1cc(C)cc(NC(=O)C2CCN(c3nccs3)CC2)c1	i	i	0.36	i	-14*
CC(NC(=O)COC(=O)[C@@H]1CCCN1S(=O)(=O)c1ccccc1F)C12CC3CC(CC(C3)C1)C2 (some centres not stated)	i	i	0.05	-6.8*	i
CC1CCOC2(O1)C(=O)Nc1ccccc12 (configuration not stated)	i	i	-0.3	i	i
CC(C)c1cccc(C(C)C)c1NC(=O)CN1C(=O)NC2(CCCCCCC2)C1=O	.	i	.	.	i
CCCCCNS(=O)(=O)c1cc2c3c(c1)CCC(=O)N3CCC2	i	i	-2.4	i	i
NC(=O)CSc1nnc(-c2ccccn2)n1Cc1ccco1	i	i	0.95	i	i
N=c1c2c(-c3ccccc3)c(-c3ccccc3)n(Cc3ccco3)c2ncn1CCN1CCOCC1	i	i	-5.3*	i	i
SMILES	TMEM16A inh	KCNK3 inh	Kir21 block	KCNK9 inh	ANO1 activ
COc1cc(CNCc2ccc(SC)cc2)cc(OC)c1	i	i	-5.2*	i	i
O=C(NC(=S)NC1C2CC3CC(C2)CC1C3)c1ccccc1 (configuration not stated)	i	i	-0.52	i	-4.7*
Cn1c(=O)c2c(nc(N3CCc4ccccc4C3)n2Cc2ccc(Br)cc2)n(C)c1=O	i	i	0.22	-7*	i
COc1ccc(NC(=O)COC(=O)C2CCN(S(=O)(=O)c3cccs3)CC2)cc1	i	i	0.02	i	i
O=C(CCl)N1CCN2C(=O)c3ccccc3C12c1ccc(Cl)cc1 (configuration not stated)	i	i	-4.6*	i	i
Cc1ccc(NC(=O)Nc2ccc(Cl)cn2)cc1	.	i	-0.43	i	-5.9*
CSc1ccc(CN2CCC(n3nccc3NC(=O)C3CCOC3)CC2)cc1 (configuration not stated)	i	i	-0.01	i	i
C#CCOCCOCCOCCNc1nc(N2CCN(C(=O)CCCCCCCCCCNC(=O)[C@@H](CCSC)n3cc(CCO)nn3)CC2)nc(N2CCN(C(=O)CCCCCCCCCCNC(=O)[C@H]([C@@H](C)CC)n3cc(CCCCN=C(N)N)nn3)CC2)n1	i	i	.	.	-23*
CCOc1ccc(NC(=O)CN(C)C(=O)c2cc3c(s2)CCC(C)C3)cc1OCC (configuration not stated)	.	i	.	.	i
